# Measurements published in PubChem BioAssay (NCATS).
# Inconclusive results are not listed. Calls of active or inactive are those of the source. The call rests on the fitted dose curve; in most records, active means well fitted inhibition curve with a large enough effect; inconclusive means small, poorly fitted or top-dose-only effect; inactive means flat fitted curve, though single readings scatter.
# Experiment: qHTS to identify inhibitors of the type 1 interferon - major histocompatibility complex class I in skeletal muscle: primary screen against the NCATS Pharmaceutical Collection (AID 1347407)
# Conditions: human skeletal muscle cells, IFN-b-induced MHC-I HiBiT luminescence, 24 h; series mostly up to 45.9 µM; activity change, negative = inhibition: at the top concentration
# In short: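 Luminescence from HiBiT-tagged endogenous HLA-B*08:01 served as the read-out of IFN-beta-induced MHC class I in CRISPR-engineered C25cl48 myoblasts. Cells received 4 ng/ml IFN-beta plus compound (high final 46 uM, […]) for 24 h.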
# On the % scale 0 is the no-effect control and ±100 the full control effect.
row,Structure (SMILES),"activity change, negative = inhibition"
1,Cn1cc[nH]c1=S,28.1% (inactive)
2,O=c1[nH]c(=O)c2[nH]c(=O)[nH]c2[nH]1,-11.3% [at 9.18 µM] (inactive)
3,NC(=O)NNc1ccccc1,-3.01% (inactive)
4,N[C@@H](CSSC[C@H](N)C(=O)O)C(=O)O,0.957% [at 0.727 µM] (inactive)
5,CCC(=O)Nc1ccc(O)cc1,-2.53% (inactive)
6,Cc1cc2nc3c(=O)[nH]c(=O)nc-3n(C[C@H](O)[C@H](O)[C@H](O)CO)c2cc1C,5.26% [at 19 µM] (inactive)
7,Cc1cccc(Nc2cc(Cl)nc(SCC(=O)O)n2)c1C,-22.6% (inactive)
8,CC(=O)CCC(=O)O,1.44% (inactive)
9,OCC(CO)N[C@H]1C[C@](O)(CO)[C@@H](O)[C@H](O)[C@H]1O,-7.31% (inactive)
10,Cc1ncc(COP(=O)(O)O)c(C=O)c1O,1.47% (inactive)
11,COc1ccc(S(=O)(=O)Nc2nnc(CC(C)C)s2)cc1,-17.6% (inactive)
12,CC[C@@]1(c2ccccc2)NC(=O)N(C)C1=O,8.46% (inactive)
13,Cc1cc(O)cc2c1O[C@](C)(CCC[C@H](C)CCC[C@H](C)CCCC(C)C)CC2,-19.3% (inactive)
14,CCN(CC)CCNC(C(=O)OCCC(C)C)c1ccccc1 (centres undefined),-13% (inactive)
15,CCCc1c(OCCCCc2nn[nH]n2)ccc(C(C)=O)c1O,-13.1% (inactive)
16,COc1cc(C(=O)N2CCOCC2)cc(OC)c1OC,-13.8% (inactive)
17,Nc1ccc(S(=O)(=O)Nc2ccccc2)cc1,-13.6% (inactive)
18,O=C(O)CN1C(=O)c2cccc3cccc(c23)C1=O,-10.2% (inactive)
19,CN(N=O)C(=O)N[C@@H]1[C@@H](O)[C@H](O)[C@@H](CO)O[C@@H]1O,-0.0721% (inactive)
20,C[C@@H](O)[C@H](N)C(=O)O,-4.02% [at 19 µM] (inactive)

row,Structure (SMILES),"activity change, negative = inhibition"
1,COc1cc(C)c(Cc2cnc(N)nc2N)cc1OC,-2.85% (inactive)
2,CC(O)CN(CCN(CC(C)O)CC(C)O)CC(C)O (centres undefined),1.17% (inactive)
3,COC(=O)[C@H]1[C@H]2C[C@@H]3c4[nH]c5cc(OC)ccc5c4CCN3C[C@H]2C[C@@H](OC(=O)COc2ccc(OC)cc2)[C@@H]1OC,17.9% (inactive)
4,COc1ccccc1O,13.6% [at 92.2 µM] (inactive)
5,NCC(=O)CCC(=O)O,2.19% (inactive)
6,CCN(CC)CCSC(=O)C(c1ccccc1)c1ccccc1,-1.26% (inactive)
7,CC1(C)Oc2ccc(C#N)cc2[C@@H](N2CCCC2=O)[C@@H]1O,-8.89% (inactive)
8,CC1(C)OC(=O)NC1=O,0.0854% (inactive)
9,Cc1cc(CC(=O)O)n(C)c1C(=O)c1ccc(Cl)cc1,3.89% (inactive)
10,[O-][n+]1cccc(CO)c1,-5.21% (inactive)
11,CCCCN(CCCC)CCCOC(=O)c1ccc(N)cc1,0.733% (inactive)
12,C[C@H]1O[C@H](O[C@H]2[C@H](O)[C@@H](O)[C@@H](O[C@H]3[C@H](O)[C@@H](O)[C@H](O)O[C@@H]3CO)O[C@@H]2CO)[C@H](O)[C@@H](O)[C@@H]1N[C@H]1C=C(CO)[C@@H](O)[C@H](O)[C@H]1O,4.45% (inactive)
13,C[C@]12CC[C@@H]3c4ccc(O)cc4CC[C@H]3[C@@H]1CC[C@@H]2OC(=O)CCC1CCCC1,-2.21% (inactive)
14,CC1(C)[C@@H]2CC[C@@]1(C)C(=O)C2,5.21% (inactive)
15,O=c1cc(CO)occ1O,5.1% (inactive)
16,Cc1cccc(C)c1NC(=O)CN(CC(=O)O)CC(=O)O,-6.02% (inactive)
17,Oc1cccc(O)c1,-2.46% (inactive)
18,CC1=C(C/C=C(\C)CCC[C@H](C)CCC[C@H](C)CCCC(C)C)C(=O)c2ccccc2C1=O,0.907% (inactive)
19,CCCCC/C(C=O)=C\c1ccccc1,-4.97% (inactive)
